T_cruzi_growth – T. cruzi intracellular proliferation inhibitors, primary screen, cell-based, beta-gal Tulahuen parasites, NIH3T3 host, luminescence; T. cruzi beta-gal in NIH3T3, GalScreen luminescence, 90 h; AID 624255, 2012; inhibition, % at 8.34 µM; actives 5.9% (n = 77,000);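 active = mean inhibition above about 93%, with at least 55% of replicates each passing it, limit read from the data, passing the limit was not always enough; inconclusive = only one of those two conditions holds; inactive = neither condition holds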
Pf_Dd2_growth – P. falciparum Dd2 growth inhibitors, primary screen, SYBR Green fluorescence, single dose replicates; 72 h; hits give low values; activity change, % at 10 µM; actives 2.3% (n = 94,000); AID 1159554, 2015; in the data active = activity change below about -80%; inconclusive = no clear call, values can overlap the other calls
C_diff_HTS – C. difficile growth inhibitors, primary screen, HTS; Clostridium difficile clinical isolate growth, OD600, 24 h; hits give low values; actives 0.25% (n = 86,000); AID 1259249, 2017; growth activity, negative = inhibition, % at 16 µg/mL (by protocol);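 active = mean growth activity at or below -80% and every replicate also at or below -80%; inconclusive = mean at or below -80% but some replicate above -80%; inactive = mean growth activity above -80%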;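 note: 0% = DMSO wells and -100% = levofloxacin 16 µg/mL wells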
Active calls of the source: *; ? = inconclusive; / = not tested or not shown. In the library only some 6.7% were active in any assay of this set; here they are far more common.

SMILES T_cruzi_growth Pf_Dd2_growth C_diff_HTS
COCC#Cc1ccc2c(c1)O[C@H](CN(C)Cc1ccc(F)cc1)[C@@H](C)CN([C@H](C)CO)S2(=O)=O 85 -61 -2
C[C@H]1CN([C@@H](C)CO)S(=O)(=O)c2ccc(C#CC3CC3)cc2O[C@H]1CN(C)C(=O)c1cccc(F)c1 / -15 4
C[C@@H]1CN([C@@H](C)CO)C(=O)c2cc(Br)cnc2O[C@H]1CN(C)CC1CCCC1 73 26 /
O=C(C[C@H]1CC[C@@H]2[C@H](COC[C@@H](O)CN2Cc2ccc(Cl)cc2)O1)Nc1nccs1 30 -47 -10
CN1CCN(C(=O)C[C@H]2C[C@@H]3c4cc(NC(=O)Nc5ccc(C(F)(F)F)cc5)ccc4O[C@@H]3[C@@H](CO)O2)CC1 2 -85* 5
Cc1ccccc1S(=O)(=O)N1CC[C@@H]2[C@H]1c1cc(-c3ccccc3F)ccc1N[C@@H]2CO -11 2 6
C[C@H]1CN([C@@H](C)CO)C(=O)c2cccc(NC(=O)CCCCCC(=O)Nc3ccccc3N)c2O[C@@H]1CN(C)S(=O)(=O)c1ccc(F)cc1 / -31 0
Cc1ccc(S(=O)(=O)N(C)C[C@H]2Oc3cc(C#Cc4ccncc4)ccc3S(=O)(=O)N([C@@H](C)CO)C[C@H]2C)cc1 71 -82* -2
O=C(Nc1cc(F)ccc1F)N1CCCCN2[C@H](CO)[C@@H](c3ccc(-c4ccccc4)cc3)[C@@H]2C1 87 -66 29
CN1c2ccc(Br)cc2[C@@H]2[C@@H](CCN2C(=O)Nc2ccc(F)cc2)[C@H]1CO 31 11 -98*
COc1ccc(S(=O)(=O)N(C)C[C@@H]2OCCCC[C@H](C)Oc3ccc(NS(=O)(=O)c4ccccc4)cc3C(=O)N([C@@H](C)CO)C[C@H]2C)cc1 92 / 9
C[C@@H]1CN([C@H](C)CO)S(=O)(=O)c2ccc(C#Cc3ccccn3)cc2O[C@@H]1CN(C)C / 36 -6
Cc1cccc(-c2ccc([C@H]3[C@H]4CN(S(=O)(=O)c5cccc(C)c5)CCCCN4[C@H]3CO)cc2)c1 64 -86* 8
Cc1cccc(-c2ccc([C@H]3[C@H]4CN(Cc5ccncc5)CCCCN4[C@H]3CO)cc2)c1 39 -32 2
O=C(c1ccccn1)N1C[C@@H]2[C@H](c3ccccc31)[C@@H](CO)N2C(=O)C1CC1 -3 -3 6
COc1ccc2c3c([nH]c2c1)[C@H](CO)N(Cc1ccccc1)CC31CCN(CC2CC2)CC1 / -93* 8
COc1ccc(S(=O)(=O)N(C)C[C@H]2OCc3ccccc3-c3c(n(C)c4ccccc34)C(=O)N([C@@H](C)CO)C[C@@H]2C)cc1 60 -86* /
C[C@@H]1CCCCO[C@@H](CN(C)C(=O)Nc2ccccc2)[C@@H](C)CN([C@@H](C)CO)C(=O)c2cc(NC(=O)Nc3ccc(C(F)(F)F)cc3)ccc2O1 / ? -7
C[C@H]1CN([C@@H](C)CO)C(=O)c2cc(-c3ccccc3)cnc2O[C@H]1CN(C)C(=O)Nc1ccccc1 -44 20 4
C[C@H](CO)N1C[C@H](C)[C@@H](CN(C)Cc2ccccc2)Oc2ccc(NC(=O)Nc3ccc(C(F)(F)F)cc3)cc2C1=O 30 -20 1
CCS(=O)(=O)N1CCCCN2[C@H](CO)[C@H](c3ccc(C#Cc4ccccc4OC)cc3)[C@H]2C1 -1 -22 14
O=C(C[C@@H]1CC[C@H](NC(=O)C2CCC2)[C@H](CO)O1)NCc1ccccc1Cl -1 15 2
C[C@@H]1CN([C@H](C)CO)C(=O)c2cccc(NS(=O)(=O)c3ccc(F)cc3)c2O[C@H]1CN(C)S(=O)(=O)c1cn(C)cn1 15 9 -4
C[C@H](CO)N1C[C@H](C)[C@@H](CN(C)S(=O)(=O)c2ccc(Cl)cc2)Oc2ccc(NS(=O)(=O)c3ccc(F)cc3)cc2C1=O 55 -56 -10
CC(C)C#Cc1ccc2c(c1)O[C@H](CN(C)Cc1ccncc1)[C@H](C)CN([C@@H](C)CO)S2(=O)=O 105* -35 -9
SMILES T_cruzi_growth Pf_Dd2_growth C_diff_HTS
COc1ccc2c3c(n(C)c2c1)[C@H](CO)N(C(=O)C1CCC1)CC31CCN(C(=O)Nc2cccc(F)c2)CC1 / -64 17
C[C@H](CO)N1C[C@H](C)[C@H](CN(C)C(=O)Nc2ccc(C(F)(F)F)cc2)Oc2ccc(NC(=O)Nc3cccc4ccccc34)cc2C1=O 88 -83* 1
C[C@@H]1CN([C@H](C)CO)C(=O)c2cc(Br)cnc2O[C@H]1CN(C)Cc1ccncc1 -25 36 2
C[C@@H]1CN([C@@H](C)CO)C(=O)c2cc(NC(=O)Cc3cn(C)c4ccccc34)ccc2O[C@H]1CN(C)Cc1ccc(C(=O)Nc2ccccc2N)cc1 -37 -85* /
C[C@H]1CN([C@@H](C)CO)C(=O)Cc2cc(NS(C)(=O)=O)ccc2O[C@@H]1CN(C)S(C)(=O)=O 24 -1 -3
CN(C)c1ccc2c(c1)[C@H]1C[C@H](CC(=O)N3CCc4ccccc4C3)O[C@@H](CO)[C@H]1O2 86 -58 -1
CCCC(=O)N1CC2(CN(C(=O)Nc3cccc(F)c3)C2)c2c(n(C)c3cc(OC)ccc23)[C@H]1CO / -82* 8
C[C@@H]1CN([C@@H](C)CO)C(=O)Cc2cc(NC(=O)Cn3cnnn3)ccc2O[C@@H]1CN(C)Cc1ccc(Cl)c(Cl)c1 101 4 6
C[C@H]1CN([C@@H](C)CO)C(=O)c2cc(NC(=O)Cc3ccccc3)ccc2O[C@@H]1CN(C)Cc1ccc(Cl)c(Cl)c1 106 -1 4
COc1ccccc1NC(=O)N[C@H]1C=C[C@H](CC(=O)N[C@H](C)c2ccccc2)O[C@H]1CO 11 -1 /
C[C@H]1CN([C@@H](C)CO)C(=O)c2cc(C#Cc3ccncc3)cnc2O[C@@H]1CN(C)CC1CCOCC1 -37 14 7
C[C@H](CO)N1C[C@H](C)[C@H](CN(C)Cc2ccc(C(=O)Nc3ccccc3N)cc2)Oc2c(NC(=O)c3ccc(-c4nccs4)cc3)cccc2C1=O 93 -90* -5
CCCN(C)C[C@H]1OCCCC[C@@H](C)Oc2ccc(NS(=O)(=O)c3c(C)noc3C)cc2C(=O)N([C@@H](C)CO)C[C@H]1C / -85* -2
C[C@H]1CN([C@@H](C)CO)S(=O)(=O)c2ccc(/C=C/c3ccccc3)cc2O[C@H]1CN(C)C(=O)c1ccccc1 125* ? 22
COc1ccc(NC(=O)Nc2ccc3c(c2)[C@@H]2C[C@H](CC(=O)N[C@@H](C)c4ccccc4)O[C@H](CO)[C@@H]2O3)cc1 / -87* 13
COc1ccc(S(=O)(=O)Nc2ccc3c(c2)CC(=O)N([C@@H](C)CO)C[C@H](C)[C@@H](CN(C)Cc2ccc(C(=O)Nc4ccccc4N)cc2)O3)cc1 / -88* 17
COc1ccc(C#Cc2ccc([C@@H]3[C@@H](CO)N4CCCCN(C(=O)Nc5ccccc5F)C[C@H]34)cc2)cc1 103 ? 6
COc1ccc(S(=O)(=O)N(C)C[C@H]2Oc3ccc(NC(=O)Nc4ccc(F)cc4)cc3CC(=O)N([C@H](C)CO)C[C@H]2C)cc1 -22 7 2

Assay outcomes (PubChem)
